Experimental data: PubChem BioAssay
Potency and affinity values are given separately. Activity calls are given as the source filed them.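 How the source made its calls, unless noted: active means primary screen activator hit with a dose response curve and TRPC4 channel activation at any tested dose; inactive means no activation, no dose response, or not a primary hit.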

target: Short transient receptor potential channel 4 (Mus musculus) (UniProt Q9QUQ5); experiment: mouse TRPC4 channel activators, dose response, cell-based, HEK293 TRPC4/mu-opioid, Fluo-4 calcium (AID 434937); conditions: HEK293 TRPC4 cells, Fluo-4 calcium fluorescence ratio; series mostly up to 20 µM; activation ratio: at the top concentration
Sequence (Q9QUQ5 whole entry, looked up): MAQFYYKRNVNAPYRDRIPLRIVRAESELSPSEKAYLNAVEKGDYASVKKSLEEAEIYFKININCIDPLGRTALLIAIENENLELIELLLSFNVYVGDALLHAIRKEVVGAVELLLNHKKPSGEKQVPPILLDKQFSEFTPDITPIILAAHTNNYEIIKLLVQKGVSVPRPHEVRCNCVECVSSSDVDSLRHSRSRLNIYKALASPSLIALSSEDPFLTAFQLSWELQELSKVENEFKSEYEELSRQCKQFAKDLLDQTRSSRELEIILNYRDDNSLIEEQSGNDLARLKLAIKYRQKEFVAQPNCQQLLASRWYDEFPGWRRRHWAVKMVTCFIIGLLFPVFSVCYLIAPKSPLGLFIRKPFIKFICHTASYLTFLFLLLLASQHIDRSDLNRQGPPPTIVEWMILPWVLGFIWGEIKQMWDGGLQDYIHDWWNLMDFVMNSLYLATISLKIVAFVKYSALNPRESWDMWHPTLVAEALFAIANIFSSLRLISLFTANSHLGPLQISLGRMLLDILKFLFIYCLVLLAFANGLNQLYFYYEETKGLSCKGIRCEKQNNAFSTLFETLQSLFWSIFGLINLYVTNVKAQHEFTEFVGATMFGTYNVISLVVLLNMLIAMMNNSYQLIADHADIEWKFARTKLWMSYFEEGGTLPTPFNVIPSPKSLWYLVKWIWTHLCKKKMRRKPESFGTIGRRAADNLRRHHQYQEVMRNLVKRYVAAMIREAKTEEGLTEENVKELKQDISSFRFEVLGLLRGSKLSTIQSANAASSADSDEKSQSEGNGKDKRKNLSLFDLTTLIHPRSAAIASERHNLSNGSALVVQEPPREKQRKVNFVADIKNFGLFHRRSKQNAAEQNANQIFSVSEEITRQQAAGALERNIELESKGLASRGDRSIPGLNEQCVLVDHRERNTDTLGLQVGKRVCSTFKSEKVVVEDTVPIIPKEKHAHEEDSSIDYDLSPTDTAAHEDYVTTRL

Row | Structure (SMILES) | activation ratio
1 | Cc1ccccc1Cn1c(=N)n(CC(O)c2ccco2)c2ccccc21 (stereo not drawn) | 14.3 (inactive)
2 | CN1CCN(c2ccc(NC(=O)c3ccc(-c4ccc(Cl)cc4)o3)cc2)CC1 | 32.1 (inactive)
3 | COc1cc(C(F)(F)F)nc2c(Br)c(C(C)(C)C)nn12 | 2.69 (inactive)
4 | Clc1cccc(C[n+]2cc(-c3ccccc3)n3c2CCC3)c1 | 0.08 (inactive)
5 | COC(=O)c1ccc(CSc2nc3ccccc3c(=O)n2CC(C)C)o1 | 0.32 (inactive)
6 | CN(C)c1ccc(NC(=O)CN2C3CCCC2CC(NC(=O)c2ccccc2)C3)cc1 (stereo not drawn) | 5.49 (inactive)
7 | Cc1ccn2c(CNCCCn3cccn3)c(C(=O)N3CCCCCC3)nc2c1 | 33.5 (inactive)
8 | O=C(O)c1ccc(N/N=C/c2ccc(-c3cccc(Cl)c3)o2)cc1 | 4.6 (inactive)
9 | NS(=O)(=O)c1ccc(CCNCc2ccccc2OCc2ccc(Cl)cc2)cc1 | 15.6 (inactive)
10 | CCCCn1c(NCCO)nc2ccccc21 | 1.38 (inactive)
11 | CCCOc1ccc(-c2nc(SCc3ccccc3)[nH]c(=O)c2C#N)cc1OC | 14.2 (inactive)
12 | NC(=O)c1nsc(C(=O)N(Cc2ccccc2Cl)C(C(=O)NCC2CCCO2)c2ccc(O)cc2)c1N (stereo not drawn) | 0.03 (inactive)
13 | N#Cc1cccc2c1-c1ccccc1/C2=N/NC(N)=O | -0.34 (inactive)
14 | CCCn1c(NC(=O)c2ccc(Cl)c(S(=O)(=O)N3CCCC3)c2)nc2ccccc21 | 8.13 (inactive)
15 | CCOC(=O)C(C)Sc1nc2c(c(=O)[nH]c(=O)n2C)n1Cc1ccc(Cl)cc1 (stereo not drawn) | -0.8 (inactive)
16 | OCCNc1nc2ccccc2n1CCN1CCCCC1 | 1.21 (inactive)
17 | Cc1cc(N2CCC(C)CC2)nc2cccc(O)c12 | 0.6 (inactive)
18 | CCCN1C2=NCCN2c2cc(C)c(C)cc21 | 2.81 (inactive)
19 | COc1ccc(C2NC(C(=O)O)Cc3c2[nH]c2ccccc32)cc1CN1CCN(c2ccc(F)cc2)CC1 (stereo not drawn) | 8.59 (inactive)
20 | COc1cc(CNC2CCCC2)cc(Cl)c1OCc1ccc(F)cc1 | 12.2 (inactive)

Row | Structure (SMILES) | activation ratio
21 | CC1CCN(C(C)C(=O)Nc2ccccc2-c2ccccc2)CC1 (stereo not drawn) | 5.46 (inactive)
22 | COc1cccc(C(=O)C2CCCN(Cc3cccn3-c3ccccn3)C2)c1 (stereo not drawn) | 3.49 (inactive)
23 | N=c1c2c(n(Cc3ccccc3)c3c1CCC3)CCC2 | 1.67 (inactive)
24 | OCC1(CCCc2ccccc2)CCN(Cc2cc(F)ccc2F)CC1 | 7.91 (inactive)
25 | N#Cc1c(NC(=O)C2CC(Cl)=CCC2C(=O)O)sc2c1CCCCC2 (stereo not drawn) | 3.86 (inactive)
26 | c1ccc2[nH]c(CCCCc3nc4ccccc4[nH]3)nc2c1 | -0.67 (inactive)
27 | CN(C)CCN1C(=O)C2C(C(=O)Nc3cc(Cl)cc(Cl)c3)C3C=CC2(O3)C1C(=O)NC1CCCCC1 (stereo not drawn) | 15.7 (inactive)
28 | CCc1cccc(OCC(=O)Nc2ccc(C(=O)O)cc2NC(=O)COc2cccc(CC)c2)c1 | -1.26 (inactive)
29 | CCc1ccc2nc(N=C(N)N)nc(C)c2c1 | 0.33 (inactive)
30 | C=CCOc1ccc(Br)cc1CNC(C)(C)CO | 2.38 (inactive)
31 | O=c1c2ccccc2[nH]c(=S)n1CCN1CCN(Cc2ccccc2)CC1 | 10.7 (inactive)
32 | CN(CC(=O)NC1CCCc2ccccc21)C1CCCCC1 (stereo not drawn) | 2.71 (inactive)
33 | Cc1cc(C(=O)N/N=C\c2cc(C(C)(C)C)ccc2O)n[nH]1 | -2.3 (inactive)
34 | CC1(C)CC2CC(C)(CN2C(=O)c2cc(-c3ccc(O)cc3)on2)C1 (stereo not drawn) | 2.69 (inactive)
35 | OCC1(Cc2ccccc2)CCCN(Cc2cnn(-c3ccccc3)c2)C1 (stereo not drawn) | 2.59 (inactive)
36 | CCOc1ccccc1CN1CCC(n2nccc2NC(=O)CCc2ccccc2)CC1 | 19 (inactive)
37 | CCCOc1cccc(C(=O)NCCNC(=O)c2ccco2)c1 | 1.12 (inactive)
38 | Brc1ccc(CN2C3=NCCCN3c3ccccc32)cc1 | 5.8 (inactive)
39 | Cc1[nH]n(C)c(=O)c1C(=O)c1c(-c2c(Cl)cccc2Cl)noc1C | -0.84 (inactive)

target: Short transient receptor potential channel 4 (Mus musculus) (UniProt Q9QUQ5); experiment: TRPC4 positive allosteric modulators, dose response, cell-based, HEK293 TRPC4/mu-opioid, Fluo-4 calcium, EC20 DAMGO (AID 434941;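 active means earlier screen potentiator hit that boosts the TRPC4 ion channel at some dose, with a dose response; inactive means no potentiation, no dose response, or not a prior hit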;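 further: calcium entry triggered by an EC20 dose of DAMGO at the co-expressed mu-opioid receptor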); conditions: HEK293 TRPC4/mu-opioid cells, Fluo-4 calcium fluorescence; series mostly up to 20 µM; potentiation ratio: at the top concentration

Row | Structure (SMILES) | potentiation ratio
40 | Cc1ccccc1Cn1c(=N)n(CC(O)c2ccco2)c2ccccc21 (stereo not drawn) | -4.62 (inactive)
41 | CN1CCN(c2ccc(NC(=O)c3ccc(-c4ccc(Cl)cc4)o3)cc2)CC1 | -15.4 (inactive)
42 | COc1cc(C(F)(F)F)nc2c(Br)c(C(C)(C)C)nn12 | 1.58 (inactive)
43 | Clc1cccc(C[n+]2cc(-c3ccccc3)n3c2CCC3)c1 | 0.15 (inactive)
44 | COC(=O)c1ccc(CSc2nc3ccccc3c(=O)n2CC(C)C)o1 | -0.34 (inactive)
45 | CN(C)c1ccc(NC(=O)CN2C3CCCC2CC(NC(=O)c2ccccc2)C3)cc1 (stereo not drawn) | -3.54 (inactive)
46 | Cc1ccn2c(CNCCCn3cccn3)c(C(=O)N3CCCCCC3)nc2c1 | -17.2 (inactive)
47 | O=C(O)c1ccc(N/N=C/c2ccc(-c3cccc(Cl)c3)o2)cc1 | 2.34 (inactive)
48 | NS(=O)(=O)c1ccc(CCNCc2ccccc2OCc2ccc(Cl)cc2)cc1 | -21.7 (inactive)
49 | CCCCn1c(NCCO)nc2ccccc21 | 0.52 (inactive)
50 | CCCOc1ccc(-c2nc(SCc3ccccc3)[nH]c(=O)c2C#N)cc1OC | -3.84 (inactive)
51 | NC(=O)c1nsc(C(=O)N(Cc2ccccc2Cl)C(C(=O)NCC2CCCO2)c2ccc(O)cc2)c1N (stereo not drawn) | 0.56 (inactive)
52 | N#Cc1cccc2c1-c1ccccc1/C2=N/NC(N)=O | 0.02 (inactive)
53 | CCCn1c(NC(=O)c2ccc(Cl)c(S(=O)(=O)N3CCCC3)c2)nc2ccccc21 | 7.42 (inactive)
54 | CCOC(=O)C(C)Sc1nc2c(c(=O)[nH]c(=O)n2C)n1Cc1ccc(Cl)cc1 (stereo not drawn) | 0.86 (inactive)
55 | OCCNc1nc2ccccc2n1CCN1CCCCC1 | -1.79 (inactive)
56 | Cc1cc(N2CCC(C)CC2)nc2cccc(O)c12 | 1.88 (inactive)
57 | CCCN1C2=NCCN2c2cc(C)c(C)cc21 | 1.9 (inactive)
58 | COc1ccc(C2NC(C(=O)O)Cc3c2[nH]c2ccccc32)cc1CN1CCN(c2ccc(F)cc2)CC1 (stereo not drawn) | -2.51 (inactive)
59 | COc1cc(CNC2CCCC2)cc(Cl)c1OCc1ccc(F)cc1 | -14.9 (inactive)

Row | Structure (SMILES) | potentiation ratio
60 | CC1CCN(C(C)C(=O)Nc2ccccc2-c2ccccc2)CC1 (stereo not drawn) | -10.5 (inactive)
61 | COc1cccc(C(=O)C2CCCN(Cc3cccn3-c3ccccn3)C2)c1 (stereo not drawn) | 1.06 (inactive)
62 | N=c1c2c(n(Cc3ccccc3)c3c1CCC3)CCC2 | -0.1 (inactive)
63 | OCC1(CCCc2ccccc2)CCN(Cc2cc(F)ccc2F)CC1 | -7.62 (inactive)
64 | N#Cc1c(NC(=O)C2CC(Cl)=CCC2C(=O)O)sc2c1CCCCC2 (stereo not drawn) | 0.07 (inactive)
65 | c1ccc2[nH]c(CCCCc3nc4ccccc4[nH]3)nc2c1 | 1.94 (inactive)
66 | CN(C)CCN1C(=O)C2C(C(=O)Nc3cc(Cl)cc(Cl)c3)C3C=CC2(O3)C1C(=O)NC1CCCCC1 (stereo not drawn) | -7.43 (inactive)
67 | CCc1cccc(OCC(=O)Nc2ccc(C(=O)O)cc2NC(=O)COc2cccc(CC)c2)c1 | -0.25 (inactive)
68 | CCc1ccc2nc(N=C(N)N)nc(C)c2c1 | -0.04 (inactive)
69 | C=CCOc1ccc(Br)cc1CNC(C)(C)CO | 1.38 (inactive)
70 | O=c1c2ccccc2[nH]c(=S)n1CCN1CCN(Cc2ccccc2)CC1 | -10.9 (inactive)
71 | CN(CC(=O)NC1CCCc2ccccc21)C1CCCCC1 (stereo not drawn) | 0.66 (inactive)
72 | Cc1cc(C(=O)N/N=C\c2cc(C(C)(C)C)ccc2O)n[nH]1 | 2.2 (inactive)
73 | CC1(C)CC2CC(C)(CN2C(=O)c2cc(-c3ccc(O)cc3)on2)C1 (stereo not drawn) | 13.7 (inactive)
74 | OCC1(Cc2ccccc2)CCCN(Cc2cnn(-c3ccccc3)c2)C1 (stereo not drawn) | 0 (inactive)
75 | CCOc1ccccc1CN1CCC(n2nccc2NC(=O)CCc2ccccc2)CC1 | -10.8 (inactive)
76 | CCCOc1cccc(C(=O)NCCNC(=O)c2ccco2)c1 | 6.59 (inactive)
77 | Brc1ccc(CN2C3=NCCCN3c3ccccc32)cc1 | -0.83 (inactive)
78 | Cc1[nH]n(C)c(=O)c1C(=O)c1c(-c2c(Cl)cccc2Cl)noc1C | 0.07 (inactive)
